Here are results for 5 molecules from PubChem BioAssay (NCI).

SMILES strings stand for the structures. Values joined by “and” are separate entries in the source; they are usually repeats but may differ in a detail not shown here. Equal entries are not always repeated. Compounds without any hit were thinned out: in the full panel of roughly 79,000, 15% have a hit. Values without a mark were called inactive. Active and inactive are the calls of the source. Cut-off read from the data, not from the text of the source: active = growth inhibition above about 70%; inactive = the rest.

The nature of this assay: NCI Yeast Anticancer Drug Screen. Data for the rad50 strain (AID 155).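 Note: 0% = growth of vehicle-only cultures of the same strain.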 Particulars: S. cerevisiae rad50 strain growth inhibition, stronger effect = higher value. As for the experimental part: Growth inhibition of yeast strains with defined genetic alterations is measured as a screen for potential anti-cancer activity. Selected strains with alterations in DNA damage repair or cell cycle control were exposed to compounds and growth inhibition was measured relative to vehicle treated controls. The strain used in this assay is rad50

Where [1] appears, read: at 5.0 µM (retest, dose inferred, filed as 0.5).
[2] abbreviates: at 50.0 µM (retest, dose inferred, filed as 5.0).

On to `S=c1sc2c(s1)SCCS2`, for which the growth inhibition (at 1.2 µM) is 0%; the growth inhibition (at 3.7 µM) was 3%; the growth inhibition under setting [1] was 14%; the growth inhibition (at 11.0 µM) was -16%; the growth inhibition (at 33.0 µM) was 5%; the growth inhibition under setting [2] was 49%. Also, the growth inhibition was 13.7% and 58.8% (at 50.0 µM); 6% (at 100.0 µM).

`C/C=C/SC(=Nc1ccccc1)Nc1ccccc1`: the growth inhibition is, setting by setting: (at 1.2 µM) -5%; (at 3.7 µM) -7%; under setting [1], -10%; (at 11.0 µM) -7%; (at 33.0 µM) -8%; under setting [2], 78% (active). The growth inhibition reads like this: (at 50.0 µM) 88% (active); (at 100.0 µM) 98% (active).

Consider `CC(C)/C(Cl)=N\OC(=O)Nc1ccc(F)cc1F`, for which the growth inhibition by setting is: (at 1.2 µM) 2%; (at 3.7 µM) 8%; under setting [1], 2%; (at 11.0 µM) 15%; (at 33.0 µM) 32%; under setting [2], 78% (active). Besides, the growth inhibition runs as follows: (at 50.0 µM) 6.55%; (at 100.0 µM) 80% (active).

As for `O=C1C=C(c2ccccc2)OC1(c1ccccc1)N1CCOCC1` (stereo not given), the growth inhibition by setting is: (at 1.2 µM) 1%; (at 3.7 µM) 4%; under setting [1], -20%; (at 11.0 µM) 1%; (at 33.0 µM) 19%; under setting [2], 69%. Also, the growth inhibition (at 50.0 µM) is -0.2% and the growth inhibition (at 100.0 µM) is 98% (active).

Consider `COc1cc2cc3c4cc(OC)c(OC)cc4cc[n+]3c(C)c2cc1OC`, for which the growth inhibition (at 1.2 µM) is 5%; the growth inhibition (at 3.7 µM) was 1%; the growth inhibition under setting [1] is 59%; the growth inhibition (at 11.0 µM) is 3%; the growth inhibition (at 33.0 µM) was 10%; the growth inhibition under setting [2] is 92% (active). Besides, the growth inhibition reads like this: (at 50.0 µM) 51.4%; (at 100.0 µM) 7%.
